# A number with no mark means an inactive call. Active and inactive are the calls of the source. Calls come from the whole dose curve; as a rule, active = well fitted inhibition curve with a large enough effect; inconclusive = small, poorly fitted or top-dose-only effect; inactive = flat fitted curve, though single readings scatter.
# Target: Luciferin 4-monooxygenase (Photinus pyralis) (UniProt P08659)
# Experiment: Primary firefly luciferase (FLuc) qHTS assay for identification of artifact compounds. (AID 1845220); note: nearly all actives have a fitted effect of over 60% in size;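 for activity change, negative = inhibition: plate controls were DMSO vehicle for no effect and no enzyme for full effect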
# Conditions: purified firefly luciferase, luminescence, 5 min; series mostly up to 54.1 µM; activity change, negative = inhibition: at the top concentration
# Outline: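 Compounds sat 15 min at room temperature with 10 uM luciferin and 10 uM ATP (pH 7.6 Tris acetate). Firefly luciferase (10 nM final) was then added, and luminescence was read 5 min later. Data normalized to no-enzyme and DMSO controls were Hill-fitted.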
# Potency is the fitted concentration of half-maximal effect.
Structure (SMILES),"activity change, negative = inhibition",outcome,Potency
CC(=O)O[C@@H]1CC2C(C)(C)C(=O)C=C[C@]2(C)C2CC[C@]3(C)C(=CC(=O)[C@@H]3c3ccoc3)[C@@]21C (stereo partly drawn),3.17% [at 25.7 µM],–,–
CC(=O)OC1CC(C(C)(C)O)OC2CCC3(C)OC4=C(C(=O)C=C5C(C)C(OC(C)=O)C6(C)C(C)OC546)C(O)C3C12C (stereo not drawn),-5.33% [at 25.7 µM],–,–
Cc1ncc(NC(=O)c2ccc(CN3CCN(C)CC3)c(C(F)(F)F)c2)cc1Nc1nccc(-c2cccnc2)n1,–,inactive,–
CC1C(O)C(O)C2C(C(=O)OCCc3ccc(O)cc3)=COC(O[C@@H]3O[C@H](CO)[C@@H](O)[C@H](O)[C@H]3O)C12 (stereo partly drawn),3.41% [at 25.7 µM],–,–
CC1OC(O[C@@H]2[C@H](O)[C@@H](OC3OC(CO)C(O)C(O)C3O)[C@H](OC(=O)[C@]34CCC(C)(C)C[C@H]3C3=CCC5[C@@]6(C)CC[C@H](O[C@@H]7O[C@H](C(=O)O)[C@@H](O)[C@H](O[C@@H]8OC[C@@H](O)[C@H](O)[C@H]8O)[C@H]7O[C@@H]7O[C@H](CO)[C@H](O)[C@H](O)[C@H]7O)[C@@](C)(C=O)C6CC[C@@]5(C)[C@]3(C)C[C@H]4O)O[C@@H]2C)C(O)C(O)C1OC1OCC(O)C(O)C1O (stereo partly drawn),1.16% [at 6.45 µM],–,–
Cc1cc(CNC(=O)c2cc(C(=O)NCc3ccc(F)c(C)c3)ncn2)ccc1F,2.85%,–,–
C=CC(C)(CCC=C(C)C)O[C@@H]1O[C@H](CO)[C@@H](O)[C@H](O)[C@H]1O (stereo partly drawn),3.33%,–,–
COC(=O)C(CC1(O)c2ccccc2N2C(=O)C(CC(C)C)NC21)n1cnc2ccccc2c1=O (stereo not drawn),–,inactive [at 25.7 µM],–
CC(=O)OCC1OC(O[C@H]2CC[C@@]3(C)C(CC[C@]4(C)C3CC=C3[C@@H]5CC(C)(C)CC[C@]5(C(=O)O)CC[C@]34C)[C@]2(C)CO)C(O)C(O)C1OC1OC(C)C(O)C(OC2OCC(O)C(O)C2O)C1O (stereo partly drawn),–,inactive [at 11.6 µM],–
FC(F)(F)c1nnc2c(Sc3ccccc3)nc3ccc(Cl)cc3n12,2.96%,–,–
CC(C)(OC1OC(CO)C(O)C(O)C1O)C1CCC(O)(CO)C2CC(=O)C(C)(O)C2C1 (stereo not drawn),3.74% [at 25.7 µM],–,–
C[C@@H]1O[C@@H](O[C@H]2[C@H](O[C@H]3[C@H](O[C@H]4CC[C@@]5(C)C(CC[C@]6(C)C5CC=C5[C@@H]7CC(C)(C)C[C@@H](O)[C@]7(C)CC[C@]56C)C4(C)C)O[C@H](C(=O)O)[C@@H](O)[C@@H]3O)O[C@H](C(=O)O)[C@H](O)[C@@H]2O)[C@H](O)[C@H](O)[C@H]1O (stereo partly drawn),–,inactive [at 11.6 µM],–
CC1(C)CC=C(C#Cc2ccccc2)c2cc(/C=C/c3ccc(C(=O)O)cc3)ccc21,–,–,10.7 µM (active)
CC1CCC2(C(=O)OC3OC(CO)C(O)C(O)C3O)CCC3(C)C(=CCC4C5(C)CCC(O)C(C)(CO)C5CCC43C)C2C1(C)O (stereo not drawn),–,inactive [at 25.7 µM],–
OC[C@H]1O[C@@H](O[C@H]2[C@H](O)[C@@H](CO)O[C@@H](OCc3ccccc3)[C@@H]2O[C@@H]2OC[C@](O)(CO)[C@H]2O)[C@H](O)[C@@H](O)[C@@H]1O,–,inactive [at 25.7 µM],–
CC1(O)CC(O)C2C(C(=O)O)=COC(OC3OC(CO)C(O)C(O)C3OC(=O)/C=C/c3ccc(O)cc3)C21 (stereo not drawn),–,inactive [at 25.7 µM],–
COc1cc2nc(=NC(=O)c3cccnc3)n3c(c2cc1OC)NCC3,4.4%,–,–
OCC1OC(Oc2cc(O)cc(/C=C/c3ccc(OC4OC(CO)C(O)C(O)C4O)cc3O)c2)C(O)C(O)C1O (stereo not drawn),3.16% [at 25.7 µM],–,–
CC(=O)O[C@H]1C[C@@H](O)C(C)(C)C2C[C@@H](OC(C)=O)[C@@]3(C)C4=CCC(C(CO)CC(O)C5OC5(C)C)[C@]4(C)CCC3[C@]21C (stereo partly drawn),–,inactive [at 25.7 µM],–
CC1OC(O[C@H]2CC[C@@]3(C)C(CC[C@]4(C)C3CC=C3C5CC(C)(C)CC[C@]5(C(=O)OC5OC(CO)C(OC6OCC(OC7OCC(O)C(O)C7O)C(O)C6O)C(O)C5O)CC[C@]34C)C2(C)C)C(O)C(O)C1OC1OC(CO)C(O)C(OC2OC(CO)C(O)C(O)C2O)C1O (stereo partly drawn),–,inactive [at 11.6 µM],–
O=C1C(Cl)=C(N2CCOCC2)C(=O)N1c1ccc(Cl)c(Cl)c1,-4.52% [at 25.7 µM],–,–
COC(=O)C1=COC(O[C@@H]2O[C@H](COC(=O)/C=C/c3ccc(O)cc3)[C@@H](O)[C@H](O)[C@H]2O)C2C(CO)=CCC12 (stereo partly drawn),-0.0766% [at 25.7 µM],–,–
C[C@@H]1O[C@@H](O[C@H]2[C@H](OC(=O)[C@]34CCC(C)(C)C[C@H]3C3=CCC5[C@@]6(C)CC[C@H](O[C@@H]7O[C@H](CO[C@@H]8OC[C@H](O)[C@H](O)[C@H]8O[C@@H]8OC[C@@H](O)[C@H](O)[C@H]8O)[C@@H](O)[C@H](O)[C@H]7O)C(C)(C)C6CC[C@@]5(C)[C@]3(C)C[C@H]4O)O[C@H](CO)[C@@H](O)[C@@H]2O)[C@H](O[C@@H]2O[C@H](CO)[C@@H](O)[C@H](O)[C@H]2O)[C@H](O)[C@H]1O[C@@H]1OC[C@@H](O)[C@H](O[C@@H]2OC[C@@H](O)[C@H](O)[C@H]2O)[C@H]1O (stereo partly drawn),2.11% [at 6.45 µM],–,–

# Reference: PubChem BioAssay (NCATS)
